The campaign covered roughly 330,000 compounds. About 540 (0.16%) were called active. Many of the other results were omitted from the sample, so actives are more common in it than they were. A number with no mark means an inactive call.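 Rule for the calls: active = activation factor of the enzyme at least 2-fold when tested at 20 µM; inactive = the rest.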
Target: Intestinal-type alkaline phosphatase (Homo sapiens) (UniProt P09923)
Assay: enzymatic activation of intestinal alkaline phosphatase – biochemical, luminescence, uHTS, primary screen (AID 2524)
Conditions: purified human IAP, CDP-Star luminescence, 30 min; at 10 µM; stronger effect = higher value; 1 = vehicle-only enzyme, 0 = enzyme-free background

Intestinal-type alkaline phosphatase (Homo sapiens), sequence (P09923 whole entry, looked up): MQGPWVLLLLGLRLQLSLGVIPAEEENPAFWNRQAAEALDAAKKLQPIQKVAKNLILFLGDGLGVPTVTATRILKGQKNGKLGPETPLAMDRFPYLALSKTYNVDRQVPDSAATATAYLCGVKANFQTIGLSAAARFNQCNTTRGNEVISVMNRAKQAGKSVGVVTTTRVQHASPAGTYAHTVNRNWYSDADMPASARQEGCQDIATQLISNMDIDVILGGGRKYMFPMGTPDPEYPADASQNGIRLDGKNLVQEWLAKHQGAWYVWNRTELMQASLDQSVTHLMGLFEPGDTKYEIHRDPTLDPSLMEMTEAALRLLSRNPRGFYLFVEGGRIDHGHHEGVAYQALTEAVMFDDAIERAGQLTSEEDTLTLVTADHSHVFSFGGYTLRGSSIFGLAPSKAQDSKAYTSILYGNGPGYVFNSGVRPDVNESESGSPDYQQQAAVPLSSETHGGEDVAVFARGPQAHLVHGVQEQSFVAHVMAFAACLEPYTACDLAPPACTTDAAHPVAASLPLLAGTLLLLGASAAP

In order of falling activation factor:
1. Cc1ccc(O)c(-c2cc(C(=O)Nc3c(C)n(C)n(-c4ccccc4)c3=O)[nH]n2)c1  1.84
2. Cc1ccc(Cl)c(NC(=O)CN(C)CC(=O)Nc2ccc(F)c(F)c2F)c1Cl  1.68
3. Cc1ccc(C)c(NC(=O)c2cc(-c3cc(C)cc(C)c3O)n[nH]2)c1  1.49
4. S=c1[nH]cc(-c2ccc(Cl)cc2)n1-c1ccccc1  1.42
5. COc1ccc(C(=O)NC2CC(C)(C)Cc3c2cnn3-c2ccccc2C)o1 (centres undefined)  1.38
6. CCCCC(=O)NNC(=S)NC(=O)C(c1ccccc1)c1ccccc1  1.36
7. C[C@H](NC(=O)c1nc[nH]c1C(=O)NCC(=O)OC(C)(C)C)c1ccccc1  1.32
8. CCC(=O)Nc1ccc(C(=O)NNC(=O)c2ccc(Cl)cc2)cc1  1.31
9. Cc1ccc(S(=O)(=O)N/N=C(\c2ccccc2)C2CC2)cc1  1.3
10. Cc1ccc(NC(=O)c2nc[nH]c2C(=O)N[C@@H](CCCCNC(=O)OC(C)(C)C)C(=O)OC(C)(C)C)cc1  1.3
11. CN(C)c1cccc(C(=O)N2CCC(n3nccc3NC(=O)C3CCOC3)CC2)c1 (centres undefined)  1.28
12. COc1cc(NS(=O)(=O)c2ccc(N/C=C(\C=O)c3nc4cc(Cl)ccc4o3)cc2)nc(OC)n1  1.26
13. CC(C)(C)OC(=O)NCCCCCNC(=O)c1nc[nH]c1C(=O)NCc1ccccc1  1.26
14. COc1cccc(-c2cccc(NC(=O)C3CCN(C4CCC4)CC3)c2)c1  1.23
15. FC(F)(F)c1cccc(Cc2noc(CN3CCC(N4CCCCC4)CC3)n2)c1  1.17
16. CN(CCc1ccccn1)C(=O)CCC1CCCN(Cc2ccccc2OC(F)F)C1 (centres undefined)  1.17
17. CCn1nc(NC(=O)c2ccco2)c2cc3ccc(C)cc3nc21  1.16
18. CN(C)NC(=O)c1csnc1-c1c(Cl)cccc1Cl  1.14
19. COCCN(C(=S)Nc1ccccc1OC)C1CCN(C(C)C)CC1  1.12
20. CCn1cc(CN2CCC(C(=O)Nc3cccc(-c4cccc(Cl)c4)c3)CC2)cn1  1.12
21. OC(COc1ccc(CN2CCSCC2)cc1)CN1CCCCC1 (centres undefined)  1.12
22. CCCc1ccc(C(=O)COC(=O)CN2C(=O)NC3(CCCCC3C)C2=O)cc1 (centres undefined)  1.11
23. Cc1cccc(C(=O)N[C@H](C(=O)NCc2cccs2)C(C)C)c1  1.11
24. CC(Oc1ccc(F)cc1F)C(=O)/C=C/N(C)C (centres undefined)  1.1
25. C#CCOCCOCCOCCNc1nc(N2CCN(C(=O)CCCCCCCCCCNC(=O)[C@H](CCCCN)n3cc(C)nn3)CC2)nc(N2CCN(C(=O)CCCCCCCCCCNC(=O)[C@H](CO)n3cc(CCCSC)nn3)CC2)n1  1.1
26. COc1ccc(NS(=O)(=O)c2ccc(Oc3c(C#N)cccc3C#N)cc2)cc1  1.1
27. CC1=C(C(=O)NC2CC(C)(C)Cc3c2cnn3-c2ccc(C)cc2)OCCO1 (centres undefined)  1.1
28. COc1ccc(CC(=O)Nc2c3c(nn2-c2cccc(Cl)c2)CS(=O)C3)cc1 (centres undefined)  1.09
29. O=C(Nc1ccc(N2CCOCC2)cc1)c1cccc(S(=O)(=O)N2CCOCC2)c1  1.08
30. O=C(NCc1ccccn1)Nc1ccc(Cl)cc1  1.08
31. Cc1ccc(OCC(=O)NNC(=S)NCc2ccccc2)cc1  1.08
32. Cn1c(N)c(C(=O)COC(=O)c2ccccc2NCc2ccco2)c(=O)n(C)c1=O  1.07
33. COc1ccc(C(=O)NC2CC(C)(C)Cc3c2cnn3-c2ccccc2)c(OC)c1 (centres undefined)  1.07
34. C1CC1Cc1noc(CN2CCN(CC3CC3)CC2)n1  1.06
35. Cc1ccc(CNCc2ccc3c(c2)OCO3)c(C)c1  1.06
36. COc1ccc(CC(=O)N2N=C(C)CC2(O)C(F)(F)F)cc1 (centres undefined)  1.06
37. C/C(=N\OC(=O)c1ccccc1)c1c(C)nc2cc(C)ccn12  1.06
38. Cc1ccc(OCC(=O)NCCCNC(=O)c2cccnc2)cc1C  1.06
39. COc1cccc2cc(C(C)N(CCCN3CCOCC3)C(=O)Nc3ccc(Cl)cc3)oc12 (centres undefined)  1.05
40. CCN(CC(=O)Nc1c(F)cccc1F)C(=O)C1CCC1  1.05
41. CC(NC(=O)C(=O)Nc1nccs1)c1ccccc1 (centres undefined)  1.05
42. CCCN=C1NC(=O)C(CC(=O)NCCc2ccc(OC)c(OC)c2)S1 (centres undefined)  1.04
43. CN1CCc2c(sc3c2c(NCc2ccco2)nc2nnnn23)C1  1.04
44. CCCCN1C(=O)CC(N2CCOCC2)C1=O (centres undefined)  1.04
45. O=C(COC(=O)c1ccccc1F)Nc1cc(S(=O)(=O)N2CCOCC2)ccc1N1CCCC1  1.03
46. CCc1c(C)nc(SCC(=O)NC2CCCC2)[nH]c1=O  1.03
47. Cc1ccccc1NC(=O)Cn1cc(C(=O)C2CC2)c2ccccc21  1.02
48. CCOC(=O)C1CCN(C(=O)Nc2cccc(OC)c2)CC1  1.01
49. COc1ccc(NC(=O)CC2C(=O)OCC3CCCCN32)cc1Cl (centres undefined)  1.01
50. Oc1ccc(-c2cccc(-c3ccc(O)cc3)c2)cc1  1.01
51. CN1CCN(CC(O)COCc2ccc3c(c2)OCO3)CC1 (centres undefined)  0.998
52. Cc1cc(C)cc(N(CC(=O)Nc2c(C)n(C)n(-c3ccccc3)c2=O)S(C)(=O)=O)c1  0.988
53. CC(C)n1cnc2c(NCc3ccccc3)cc(N[C@@H](CO)Cc3ccccc3)cc21  0.984
54. Cc1cc(C(=O)NNC(=O)c2cccc(S(=O)(=O)N3CCOCC3)c2)c2ccccc2n1  0.981
55. CCCCc1c(O)nc2n(c1=O)CCS2  0.971
56. CCOC(=O)CNC(=O)/C=C/c1c(Cl)cccc1Cl  0.968
57. CCCCCc1c(C)nc(N2CCN(Cc3ccc4c(c3)OCO4)CC2)[nH]c1=O  0.962
58. [2H]C(CCOS(N)(=O)=O)c1ccccc1 (centres undefined)  0.959
59. CCOCCCn1c(SCC(=O)Nc2cc(OC)ccc2OC)nc2ccccc2c1=O  0.95
60. O=C(O)CSCc1ccc(C(=O)O)o1  0.943
61. O=C(COC(=O)/C=C/c1nc2ccccc2s1)Nc1ccccc1Oc1ccccc1  0.94
62. C#CCOCCOCCOCCNc1nc(N2CCN(C(=O)CCCCCCCCCCNC(=O)Cn3cc(CCCCCN)nn3)CC2)nc(N2CCN(C(=O)CCCCCCCCCCNC(=O)[C@H](CO)n3cc(CCCSC)nn3)CC2)n1  0.934
63. COc1ccc(S(=O)(=O)N2CCN(CC(=O)NCC3(N4CCOCC4)CCCCC3)CC2)cc1  0.925
64. COc1ccc(C2CC(c3ccccc3)=NN2C(=O)CSc2nccc(=O)[nH]2)cc1 (centres undefined)  0.925
65. Cc1ccc(CNC(=O)c2ccccc2CCc2ccccc2)cc1  0.921
66. CCc1ccc(S(=O)(=O)Nc2ccc(C)c(NS(C)(=O)=O)c2)cc1  0.919
67. Cc1ccc(NC(=O)CCN2C(=O)c3ccccc3C2=O)cc1C  0.917
68. CCCN(CCC)CC(O)COc1ccccc1C(=O)Nc1ccccc1 (centres undefined)  0.915
69. NS(=O)(=O)c1cccc(NC(=O)COC(=O)c2cc([N+](=O)[O-])ccc2N2CCCC2)c1  0.907
70. O=C(NNC(=S)NCc1ccccc1)c1ccc(OC(F)F)cc1  0.898
71. CN1CCC(N(C)S(=O)(=O)c2ccc(NC(=O)c3cccc(C#N)c3)cc2)CC1  0.888
72. CC(=O)Nc1cccc(OCC(=O)/C=C2\N(C)c3ccccc3C2(C)C)c1  0.862
73. COc1ccc(N2C(=O)NC(NS(=O)(=O)c3ccc(Cl)cc3)(C(F)(F)F)C2=O)cc1 (centres undefined)  0.861
74. CC(C)CCn1c(=O)c2c(nc3n2CCCN3Cc2ccccc2)n(C)c1=O  0.846
75. O=C(COc1ccc(Cl)cc1)NCCS(=O)(=O)N1CCN(c2ccc(F)cc2)CC1  0.818
76. CC(C)COC(=O)C1C2C=CC3(CN(C(C)c4ccc(Br)cc4)C(=O)C13)O2 (centres undefined)  0.726

With `C#CCOCCOCCOCCNc1nc(N2CCN(C(=O)CCCCCCCCCCNC(=O)[C@H]([C@@H](C)CC)n3cc(CCCCN=C(N)N)nn3)CC2)nc(N2CCN(C(=O)CCCCCCCCCCNC(=O)[C@H](CO)n3cc(CCCSC)nn3)CC2)n1` the activation factor was 2.98 (active).
For `CCCCCCCCc1c(O)nc(-n2[nH]c(C)c(CCO)c2=O)[nH]c1=O`, the activation factor was 2.2 (active).
With `Cc1ccc(NC(=O)c2cc(-c3ccccc3O)n[nH]2)cc1C` the activation factor was 2.39 (active).
In the case of `Cc1ccc(O)c(-c2cc(C(=O)NCc3ccccc3)[nH]n2)c1`, the activation factor is reported as 2.06 (active).
`O=C(NNC(=S)Nc1ccccc1)c1cccc(S(=O)(=O)N2CCOCC2)c1` was tested, and the activation factor was 2.01 (active).
With `O=C(Nc1cccc(-c2cccc(Cl)c2)c1)C1CCN(C2CCC2)CC1` the activation factor was 4.26 (active).
In the case of `O=C(Nc1ccc(Cl)cc1)c1ccsn1`, the activation factor is reported as 4.15 (active).
With `CCCOCC(O)CC(CC)C(=O)NNC(=S)Nc1ccccc1` (centres undefined) the activation factor was 2.11 (active).
`CC(C)(C)OC(=O)NCCCCCNC(=O)c1[nH]cnc1C(=O)Nc1nccs1` was tested, and the activation factor was 2.41 (active).
With `C[C@H](NC(=O)c1[nH]cnc1C(=O)Nc1nccs1)c1ccccc1` the activation factor was 2.51 (active).
With `CC(C)Oc1ccc(CCC(=O)NNC(=S)NCc2ccccc2)cc1` the activation factor was 2.01 (active).
With `Cc1c(NC(=O)CN(C)CC(=O)Nc2ccc(F)c(F)c2F)c(=O)n(-c2ccccc2)n1C` the activation factor was 2.09 (active).
In the case of `Cc1cc(C(=O)NC2CC(C)(C)Cc3c2cnn3-c2ccccc2)n[nH]1` (centres undefined), the activation factor is reported as 2.15 (active).
